Test results as given in the antibiotic and cytotoxicity screens of Wong et al. (2023).
Among all 39,000 compounds or so, about 500 (1.3%) were called active. The full list was thinned out, with actives kept by preference.

tested on: S. aureus RN4220; experiment: growth inhibition call (relative growth <= 0.2); settings: 50 µM

Question: Which growth inhibition call does the source give for CC(C)NC(=O)N(C)C[C@@H]1Oc2cc(C#Cc3ccc(F)cc3)ccc2S(=O)(=O)N([C@H](C)CO)C[C@H]1C here?
Answer: inactive

Question: Which growth inhibition call does the source give for O=C(C[C@H]1CC[C@@H]2[C@H](COC[C@@H](O)CN2Cc2cc(F)ccc2F)O1)N[C@@H]1CCN(Cc2ccccc2)C1 here?
Answer: inactive

Question: C[C@@H]1CN([C@@H](C)CO)C(=O)CCCn2nncc2CO[C@H]1CN(C)C(=O)Nc1ccc(C(C)(C)C)cc1 was tested. Which growth inhibition call did it give?
Answer: inactive

Question: Which growth inhibition call does the source give for C[C@H]1CCCCO[C@H](CN(C)S(=O)(=O)c2ccc(F)cc2)[C@@H](C)CN([C@@H](C)CO)C(=O)c2cc(NC(=O)Nc3cccc4ccccc34)ccc2O1 here?
Answer: inactive

Question: With CC1CCc2c(N3CCC(O)CC3)c(F)cc3c(=O)c(C(=O)O)cn1c23 (stereo not drawn) as the molecule, how does the growth inhibition call read?
Answer: inactive

Question: O=C1C=C(O)C(=O)c2ccccc21 was tested. Which growth inhibition call did it give?
Answer: inactive

Question: Which growth inhibition call does the source give for Cc1n[nH]c(=S)[nH]c1=O here?
Answer: inactive

Question: NC[C@H]1O[C@H](O[C@@H]2[C@H](O)[C@@H](O[C@H]3O[C@H](CO)[C@@H](O)[C@H](N)[C@H]3O)[C@H](N)C[C@@H]2N)[C@H](O)[C@@H](O)[C@@H]1O was tested. Which growth inhibition call did it give?
Answer: inactive

Question: For NCC1CCC(N)C(OC2C(N)CC(N)C(OC3OC(CO)C(O)C(N)C3O)C2O)O1 (stereo not drawn), which growth inhibition call is on record?
Answer: inactive

Question: How did the growth inhibition call turn out when C[C@H]1CCCCO[C@H](CN(C)C(=O)CCCN(C)C)[C@@H](C)CN([C@@H](C)CO)C(=O)c2cc(NC(=O)Nc3ccc(C(F)(F)F)cc3)ccc2O1 was run?
Answer: inactive

Question: For C=CCOC(=O)O[C@H]1[C@@H](OC)O[C@H](COC(=O)NCCCCCC(=O)NO)[C@@H](OC(=O)[C@H](CC=C)Cc2cccc(Br)c2)[C@@H]1OC(=O)[C@H](CC=C)Cc1ccccc1, which growth inhibition call is on record?
Answer: inactive

Question: Which growth inhibition call does the source give for O=C(O)CN(CC(=O)O)Cc1cc2c(-c3ccccc3C(=O)O)c3cc(CN(CC(=O)O)CC(=O)O)c(=O)cc-3oc2cc1O here?
Answer: inactive

Question: With C[C@H](CO)N1C[C@H](C)[C@@H](CN(C)C(=O)c2ccncc2)OCCCC[C@H](C)Oc2ccc(NS(=O)(=O)c3ccc(Cl)cc3)cc2C1=O as the molecule, how does the growth inhibition call read?
Answer: inactive

Question: How did the growth inhibition call turn out when O=C(O)c1ccc2cc(-c3ccc(O)c(C45CC6CC(CC(C6)C4)C5)c3)ccc2c1 was run?
Answer: active

Question: Which growth inhibition call does the source give for C[C@@H]1CN([C@H](C)CO)C(=O)c2ccccc2-c2ccccc2CO[C@@H]1CN(C)Cc1ccccc1C(F)(F)F here?
Answer: inactive

Question: Which growth inhibition call does the source give for CCCCCCCCCC(=O)N[C@@H](Cc1c[nH]c2ccccc12)C(=O)N[C@H](CC(N)=O)C(=O)N[C@@H](CC(=O)O)C(=O)N[C@@H]1C(=O)NCC(=O)N[C@@H](CCCN)C(=O)N[C@@H](CC(=O)O)C(=O)N[C@H](C)C(=O)N[C@@H](CC(=O)O)C(=O)NCC(=O)N[C@H](CO)C(=O)N[C@@H]([C@H](C)CC(=O)O)C(=O)N[C@@H](CC(=O)c2ccccc2N)C(=O)O[C@@H]1C here?
Answer: active

Question: Which growth inhibition call does the source give for CC1=C(C(=O)O)N2C(=O)[C@@H](NC(=O)[C@@H](N)c3ccc(O)cc3)[C@H]2SC1 here?
Answer: inactive

Question: How did the growth inhibition call turn out when C[C@H]1CN([C@@H](C)CO)C(=O)c2cccc(NC(=O)Nc3ccccc3)c2O[C@@H]1CN(C)C(=O)Nc1ccc(C(F)(F)F)cc1 was run?
Answer: inactive

Question: For CCOC(=O)[C@H]1C/C=C/C[C@H](C(=O)OCC)C(=O)O[C@H]2[C@@H](OC)O[C@H](CO)[C@@H](OC(=O)Nc3ccc(Br)cc3)[C@@H]2OC1=O, which growth inhibition call is on record?
Answer: inactive

Question: With N=C(N=C(N)N)NCCc1ccccc1 as the molecule, how does the growth inhibition call read?
Answer: inactive

Question: CO[C@@H]1CN(C)C(=O)c2cc(NC(=O)Nc3cccc(Cl)c3)ccc2OC[C@H](C)N(C(=O)Nc2c(C)noc2C)C[C@H]1C was tested. Which growth inhibition call did it give?
Answer: inactive

Question: How did the growth inhibition call turn out when Cc1ccc(S(=O)(=O)N(C)C[C@H]2Oc3c(NC(=O)C4CC4)cccc3C(=O)N([C@H](C)CO)C[C@@H]2C)cc1 was run?
Answer: inactive

Question: With CNC[C@@H]1OCCCC[C@@H](C)Oc2ccc(NC(=O)Nc3ccc(C(F)(F)F)cc3)cc2C(=O)N([C@@H](C)CO)C[C@H]1C as the molecule, how does the growth inhibition call read?
Answer: inactive

Question: For CO/N=C(\C(=O)N[C@@H]1C(=O)N2C(C(=O)O)=C(C[N+]3(C)CCCC3)CS[C@H]12)c1csc(N)n1, which growth inhibition call is on record?
Answer: active

Question: O=C(O)c1ccc(S(=O)(=O)N(Cc2ccc(OC(F)(F)F)cc2)c2ncc(C(F)(F)F)cc2Cl)cc1 was tested. Which growth inhibition call did it give?
Answer: active

Question: COc1ccc(NC(=O)N(C)C[C@H]2Oc3c(NC(=O)c4cnccn4)cccc3C(=O)N([C@@H](C)CO)C[C@@H]2C)cc1 was tested. Which growth inhibition call did it give?
Answer: inactive

Question: For CC(C)(C)Cc1ccc(OCCCC(=O)O)c(CC(C)(C)C)c1, which growth inhibition call is on record?
Answer: active

Question: Which growth inhibition call does the source give for C[C@@H]1CN([C@@H](C)CO)C(=O)c2cccc(NC(=O)C3CCCCC3)c2O[C@@H]1CN(C)C(=O)Nc1ccc(C(F)(F)F)cc1 here?
Answer: active

Question: Which growth inhibition call does the source give for C[C@@H]1CN([C@@H](C)CO)C(=O)c2cc(NC(=O)CCN3CCOCC3)ccc2O[C@@H]1CN(C)C(=O)Nc1ccccc1 here?
Answer: inactive

Question: For C#CC[C@H](c1nc2cc(Cl)ccc2c(=O)n1Nc1ccccc1)N(CCCN)C(=O)c1cccc(Cl)c1F, which growth inhibition call is on record?
Answer: active

Question: C[C@H](CO)N1C[C@H](C)[C@H](CN(C)C(=O)Nc2ccccc2)Oc2c(NC(=O)Nc3ccc(C(F)(F)F)cc3)cccc2C1=O was tested. Which growth inhibition call did it give?
Answer: inactive

Question: For Cc1ccc(S(=O)(=O)N(C)C[C@@H]2Oc3c(NC(=O)c4cnccn4)cccc3C(=O)N([C@@H](C)CO)C[C@H]2C)cc1, which growth inhibition call is on record?
Answer: inactive

Question: With CCn1cc(C(=O)O)c(=O)c2cnc(N3CCNCC3)nc21 as the molecule, how does the growth inhibition call read?
Answer: inactive

Question: With C[C@@H]1CCCCO[C@H](CN(C)C(=O)Nc2cccc3ccccc23)[C@@H](C)CN([C@@H](C)CO)C(=O)c2cc(NC(=O)Nc3ccc(F)cc3)ccc2O1 as the molecule, how does the growth inhibition call read?
Answer: inactive

Question: Which growth inhibition call does the source give for O=C(c1ccccc1F)N1CCNCC1 here?
Answer: inactive

Question: Which growth inhibition call does the source give for Cc1cn([C@H]2C[C@H](O)[C@@H](CO)O2)c(=O)[nH]c1=O here?
Answer: inactive

Question: Which growth inhibition call does the source give for C[C@@H]1CN([C@H](C)CO)C(=O)Cc2cc(NC(=O)CCN3CCOCC3)ccc2O[C@@H]1CN(C)S(=O)(=O)c1ccc(F)cc1 here?
Answer: inactive

Question: With O=C(NO)c1cn(-c2cccc(C(=O)N3CCC4(CC3)C(=O)NCN4c3ccccc3)c2)nn1 as the molecule, how does the growth inhibition call read?
Answer: active

Question: How did the growth inhibition call turn out when COc1ccc2c3c(n(c2c1)C)[C@H](CO)N(Cc1cc(cc(c1)OC)OC)C[C@]13CN(C1)C(=O)NC(C)C was run?
Answer: inactive

Question: With C[C@@H]1CN([C@@H](C)CO)C(=O)Cc2cc(NC(=O)CCCN(C)C)ccc2O[C@H]1CN(C)S(C)(=O)=O as the molecule, how does the growth inhibition call read?
Answer: inactive

Question: How did the growth inhibition call turn out when C[C@@H]1CN([C@H](C)CO)C(=O)c2cc(/C=C/c3ccccc3)cnc2O[C@@H]1CN(C)C(=O)C1CCOCC1 was run?
Answer: inactive

Question: Which growth inhibition call does the source give for Cc1noc(C)c1S(=O)(=O)Nc1ccc2c(c1)CC(=O)N([C@@H](C)CO)C[C@H](C)[C@@H](CN(C)Cc1ccncc1)O2 here?
Answer: inactive

Question: How did the growth inhibition call turn out when C[C@H](CO)N1C[C@H](C)[C@H](CN(C)Cc2ccccc2)Oc2ccc(NC(=O)Nc3ccc(C(F)(F)F)cc3)cc2C1=O was run?
Answer: active

Question: COCC#Cc1cnc2c(c1)C(=O)N([C@H](C)CO)C[C@@H](C)[C@H](CN(C)C(=O)Nc1ccc(OC)cc1)O2 was tested. Which growth inhibition call did it give?
Answer: inactive

Question: Which growth inhibition call does the source give for C[C@H]1CN([C@@H](C)CO)C(=O)CCCn2cc(nn2)CO[C@H]1CN(C)C(=O)Nc1ccc(C(F)(F)F)cc1 here?
Answer: inactive

Question: O=C(O)[C@H]1/C(=C/CO)O[C@@H]2CC(=O)N21 was tested. Which growth inhibition call did it give?
Answer: inactive

Question: With CCCN(C)C[C@H]1OCCCC[C@H](C)Oc2ccc(NC(=O)Nc3ccc(C(F)(F)F)cc3)cc2C(=O)N([C@@H](C)CO)C[C@H]1C as the molecule, how does the growth inhibition call read?
Answer: active

Question: Cc1noc(C)c1NC(=O)Nc1ccc2c(c1)C(=O)N([C@H](C)CO)C[C@@H](C)[C@@H](CN(C)C(=O)Nc1c(C)noc1C)OCCCC[C@@H](C)O2 was tested. Which growth inhibition call did it give?
Answer: inactive

Question: For O=C1NCc2ccccc21, which growth inhibition call is on record?
Answer: inactive

Question: Which growth inhibition call does the source give for CCN(CC)C(C)CN1c2ccccc2Sc2ccccc21.Cl (stereo not drawn) here?
Answer: inactive

Question: How did the growth inhibition call turn out when NCC[C@H]1CC[C@@H](NC(=O)Nc2ccc(F)cc2)[C@@H](CO)O1 was run?
Answer: inactive

Question: Which growth inhibition call does the source give for Cc1ccc(Cl)c(Nc2ccccc2C(=O)[O-])c1Cl.[Na+] here?
Answer: inactive

Question: With C[C@@H]1CN([C@H](C)CO)C(=O)c2cccc(NC(=O)Nc3ccc(C(F)(F)F)cc3)c2O[C@@H]1CN(C)C(=O)Nc1ccc2c(c1)OCO2 as the molecule, how does the growth inhibition call read?
Answer: inactive

Question: Which growth inhibition call does the source give for Cc1noc(C)c1NC(=O)Nc1cccc2c1O[C@H](CN(C)Cc1ccc(C(=O)Nc3ccccc3N)cc1)[C@@H](C)CN([C@H](C)CO)C2=O here?
Answer: inactive

Question: Which growth inhibition call does the source give for CS(=O)(=O)O.CSc1ccc2c(c1)C(N1CCN(C)CC1)Cc1ccccc1S2 (stereo not drawn) here?
Answer: active

Question: CN1CCN(C(=O)C[C@H]2C[C@H]3c4cc(NC(=O)c5ccc6c(c5)OCO6)ccc4O[C@H]3[C@H](CO)O2)CC1 was tested. Which growth inhibition call did it give?
Answer: inactive

Question: C[C@@H]1CN([C@H](C)CO)C(=O)c2cc(NC(=O)Nc3cccc4ccccc34)ccc2O[C@@H]1CN(C)C(=O)NC1CCCCC1 was tested. Which growth inhibition call did it give?
Answer: inactive

Question: Which growth inhibition call does the source give for O=C(C[C@@H]1CC[C@H]2[C@@H](COC[C@@H](O)CN2S(=O)(=O)c2ccc(Cl)cc2)O1)NCC1CCCCC1 here?
Answer: active

Question: CO[C@H](CN(C)C(=O)c1ccccc1F)[C@@H](C)CN([C@@H](C)CO)S(=O)(=O)c1ccc(Cl)cc1 was tested. Which growth inhibition call did it give?
Answer: inactive

Question: For C[C@H](CO)N1C[C@H](C)[C@H](CN(C)Cc2ccc(C(=O)O)cc2)OCCCC[C@H](C)Oc2ccc(NS(=O)(=O)c3ccc(F)cc3)cc2C1=O, which growth inhibition call is on record?
Answer: inactive

Question: For COc1ccc(CN(C)C[C@H]2Oc3ccc(NC(=O)Cn4cnnn4)cc3C(=O)N([C@@H](C)CO)C[C@H]2C)cc1, which growth inhibition call is on record?
Answer: inactive

Question: With C[C@@H]1CN([C@H](C)CO)S(=O)(=O)c2ccc(C#CC3CCCCC3)cc2O[C@@H]1CN(C)C(=O)Cc1ccncc1 as the molecule, how does the growth inhibition call read?
Answer: inactive

Question: How did the growth inhibition call turn out when COc1ccc(S(=O)(=O)N(C)C[C@@H]2Oc3ccc(NC(=O)C4CC4)cc3CC(=O)N([C@@H](C)CO)C[C@H]2C)cc1 was run?
Answer: inactive
